Mot1-301 SUMO: yeast Mot1-301 growth rescue at high temperature, primary screen, SUMOylation pathway inhibitor project, S. cerevisiae, ATP luminescence, 38.5C | S. cerevisiae Mot1-301 growth rescue; percent above DMSO median, 100 means doubled | growth rescue, % at 18.8 µM | hit rate 1% among 320,000 | AID 2716, 2010;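 active = every valid replicate shows activation above 250% relative to neutral control wells; inactive = the rest, any valid replicate at or below 250%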;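 also: OY570 slx delta 5 strain wells were the positive control but not used for scaling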
AHR act: AHR activators, primary screen, cell-based, luminescence, luciferase reporter, human; Aryl hydrocarbon receptor (Homo sapiens), P35869; AHR-responsive luciferase reporter cells; activation, % at 5 µM; hit rate 2.5% among 320,000; AID 2796, 2010; in the data active = activation above about 47%;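 also: 0% = vehicle wells and 100% = reference agonist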
Efflux pump mplx: inhibitors of Candida efflux pumps in yeast, primary screen, S. cerevisiae, Nile Red, multiplex; S. cerevisiae Candida pump triplex; inhibition, % at 10 µM; hit rate 0.44% among 330,000; AID 485275, 2010;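 active = plate passing quality check with inhibition over a set limit, or well fluorescence over plate mean plus 4 SD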;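 also: Nile Red retained in pooled yeast measured as flow cytometry median fluorescence; 0% = buffer negative control and 100% = Enniatin B positive control; higher means more Nile Red kept so more efflux inhibition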
VLA-4 inh: inhibition in human VLA-4 binding assay, primary screen, VLA-4 allosteric modulator project, MLPCN library, flow cytometry, VLA-4 expressing cells. Integrin alpha-4 (Homo sapiens), P13612. ligand binding flow cytometry. inhibition, % (about 7 µM as worked out from the volumes in the protocol). hit rate 0.2% among 330,000. AID 2557, 2010; in the data active = inhibition above about 50%
ALR H2O2 inh: inhibitors of human ALR sulfhydryl oxidase, primary screen, biochemical, H2O2 detection, HRP-luminol luminescence, single point; FAD-linked sulfhydryl oxidase ALR (Homo sapiens), P55789; purified ALR, DTT oxidation; inhibition, % (concentration not given with the values); hit rate 3.8% among 290,000;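 active = mean replicate inhibition above about 79%, with every replicate also reaching it, limit read from the data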
A1 inh: caspase 3/7 activation in MEF A1-2A-BIM cells, primary screen, A1 inhibitor project, cell-based, luminescence, HTS; hit rate 0.066% among 330,000; caspase activation, % (no concentration beside the values); AID 2462, 2010; Caspase-Glo 3/7 luminescence, 3 h; percent of clofoctol response, vehicle zero;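 active = over half of replicate activation scores above 10%, or exactly half above 10 with the replicate mean above 10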
An asterisk follows results filed as active. Only some compounds are listed: those with a hit (about 7.2% of all), similar ones and a draw of the others.

What do the screens show for `COc1cc(/C=C(\C#N)C(=O)N2CCCCC2)ccc1O`?
Mot1-301 SUMO: -4; AHR act: 0; Efflux pump mplx: 0; VLA-4 inh: 15; ALR H2O2 inh: 99*; A1 inh: -1

How did NC(=O)c1cnn2c(-c3ccc(Cl)cc3Cl)ccnc12 do in these assays?
Mot1-301 SUMO: -27; AHR act: 2; Efflux pump mplx: 0; VLA-4 inh: -6; A1 inh: 1

What do the screens show for `CCOC(=O)c1c(C)[nH]c(C(=O)OCC(=O)Nc2sccc2C(N)=O)c1C`?
Mot1-301 SUMO: -9; AHR act: 53*; Efflux pump mplx: 0; VLA-4 inh: -2; ALR H2O2 inh: -2; A1 inh: 0

Results for O=[N+]([O-])c1ccc(O)c(/C=N/n2c(-c3ccccc3)n[nH]c2=S)c1 ?
Mot1-301 SUMO: -14; AHR act: 2; Efflux pump mplx: 0; VLA-4 inh: 8; ALR H2O2 inh: 93*; A1 inh: 0

Results for CC(C)(C)C1CCC(=NNC(=O)c2cc3c(s2)CCCC3)CC1 (stereo not given) ?
Mot1-301 SUMO: 542*; AHR act: 18; Efflux pump mplx: 0; VLA-4 inh: 15; ALR H2O2 inh: 3; A1 inh: 0

What do the screens show for `CCC(=O)Nc1cc(NC(=O)CSc2nnc(C(C)C)n2CC)ccc1C`?
Mot1-301 SUMO: 6; AHR act: 19; Efflux pump mplx: 0; VLA-4 inh: 1; ALR H2O2 inh: 13; A1 inh: 0

Results for CCOC(=O)/C=C/C(=O)OCC(=O)N1CCN(C(=O)c2ccco2)CC1 ?
Mot1-301 SUMO: 25; AHR act: 0; Efflux pump mplx: 0; VLA-4 inh: -1; ALR H2O2 inh: 23; A1 inh: 0

What do the screens show for `Cc1csc(SCC(=O)Nc2ccc(F)cc2Cl)n1`?
Mot1-301 SUMO: 13; AHR act: 0; Efflux pump mplx: 0; VLA-4 inh: -3; ALR H2O2 inh: -8; A1 inh: 0

What do the screens show for `O=C1Nc2ccccc2/C1=N/N=C/c1cccc(O)c1`?
Mot1-301 SUMO: 2; AHR act: 8; Efflux pump mplx: 0; VLA-4 inh: -1; A1 inh: 2

How did N/C(=N\OC(=O)CCCCCN1C(=O)c2ccccc2C1=O)c1ccccc1 do in these assays?
Mot1-301 SUMO: -4; AHR act: 0; Efflux pump mplx: 0; VLA-4 inh: -1; ALR H2O2 inh: -6; A1 inh: 0

Results for O=C(O)CCCCCNCc1ccncc1 ?
Mot1-301 SUMO: 10; AHR act: -2; Efflux pump mplx: 0; VLA-4 inh: -4; A1 inh: 0

Results for COc1ccccc1NC(=O)c1csc2c1CCCC2 ?
Mot1-301 SUMO: 18; AHR act: 69*; Efflux pump mplx: 0; VLA-4 inh: 0; A1 inh: -1

What do the screens show for `Cc1nnc(N/N=C/c2c(Cl)cccc2Cl)n1N`?
Mot1-301 SUMO: -5; AHR act: 12; Efflux pump mplx: 0; VLA-4 inh: -30; ALR H2O2 inh: -16; A1 inh: -1

What do the screens show for `CS(=O)(=O)N1CCC(NC(=O)Nc2ccc(OC(F)(F)F)cc2)CC1`?
Mot1-301 SUMO: -19; AHR act: 2; Efflux pump mplx: 0; VLA-4 inh: 0; ALR H2O2 inh: -5; A1 inh: 1

How did COc1ccccc1CNS(=O)(=O)c1c(C)[nH]c(C)c1C(=O)N1CCCC1 do in these assays?
Mot1-301 SUMO: -4; AHR act: -1; Efflux pump mplx: 0; VLA-4 inh: 29; ALR H2O2 inh: 26; A1 inh: -1

Results for CN(C)C(=O)CSc1nnc2sc3ccccc3n12 ?
Mot1-301 SUMO: 6; AHR act: 57*; Efflux pump mplx: 0; VLA-4 inh: -4; ALR H2O2 inh: -14; A1 inh: -1

What do the screens show for `CSc1ccc(CN(C)C(=O)c2cc(Cl)c3c(c2)OCCO3)cc1`?
Mot1-301 SUMO: 46; AHR act: -1; Efflux pump mplx: 0; VLA-4 inh: 1; ALR H2O2 inh: -6; A1 inh: 0

What do the screens show for `COc1ccc(C2C(O)C(c3c[nH]c4ccccc34)=NN2C(=O)CCl)cc1` (stereo not given)?
Mot1-301 SUMO: 8; AHR act: 13; Efflux pump mplx: 0; VLA-4 inh: 20; ALR H2O2 inh: 13; A1 inh: 8.0*

What do the screens show for `COc1cc(CNc2ccc(N3CCOCC3)cc2)ccc1OCC(=O)NC(C)(C)C`?
Mot1-301 SUMO: -8; AHR act: 8; Efflux pump mplx: 0; VLA-4 inh: 8; ALR H2O2 inh: 99*; A1 inh: 1

Results for CCOc1ccc(-c2ccc(SCc3ccccn3)nn2)cc1 ?
AHR act: 11; Efflux pump mplx: 0; VLA-4 inh: 61*; ALR H2O2 inh: -16; A1 inh: -1

Results for CC1(C)CC2(CC(C)(C(=O)CSc3nc4ccccc4s3)OC2=O)C(=O)O1 (stereo not given) ?
Mot1-301 SUMO: 6; AHR act: 6; Efflux pump mplx: 0; VLA-4 inh: 5; ALR H2O2 inh: 91*; A1 inh: 0

What do the screens show for `CCC(C)(C)NC(=O)C(c1cccc(OC)c1OC)N(C(=O)CCC(=O)Nc1cc(C)on1)C(C)C` (stereo not given)?
Mot1-301 SUMO: 15; AHR act: 0; Efflux pump mplx: 0; VLA-4 inh: 8; ALR H2O2 inh: 4; A1 inh: 0

Results for N#CC(C#N)=Cc1ccc(OC(=O)c2ccccn2)cc1 ?
Mot1-301 SUMO: 7; AHR act: 0; Efflux pump mplx: 0; VLA-4 inh: -154; ALR H2O2 inh: 97*; A1 inh: 0

How did Cc1ccc(S(=O)(=O)N2[C@@H](c3ccc(C(C)(C)C)cc3)C(C(=O)O)=CC[C@H]2c2ccc(Cl)cc2)cc1 do in these assays?
AHR act: 0; Efflux pump mplx: 0; VLA-4 inh: 23

What do the screens show for `CC(C)n1cc(C(=O)N2CCCC(N3CCN(c4cccc(Cl)c4)CC3)C2)cn1` (stereo not given)?
Mot1-301 SUMO: 7; Efflux pump mplx: 0; VLA-4 inh: 2; ALR H2O2 inh: 89*; A1 inh: 0

How did Nc1ccccc1SCc1c(Cl)cccc1Cl do in these assays?
Mot1-301 SUMO: 14; AHR act: 50*; Efflux pump mplx: 0; VLA-4 inh: 2; ALR H2O2 inh: 40; A1 inh: 0

Bioassay records: PubChem BioAssay, several laboratories
